Test results: PubChem BioAssay (EPA / NIEHS)
Inconclusive results are not listed. A structure can be active in one record and inactive in another. Calls of active or inactive are those of the source. The calls were made as follows, unless noted: active = hit-call score of the fitted dose curve at least 0.9, where 1 is the maximum; inactive = score below 0.9.

What was measured:
[1] = biological target: Transcription factor E2F1 (Homo sapiens) (UniProt Q01094); test: ATG_E2F_CIS: Attagene CIS-FACTORIAL HepG2 Assay for human E2F Transcription Factor 1 (AID 2282935); details: HepG2 Attagene cis-reporter, E2F reporter RNA transcripts; actives raise or lower the signal
Procedure, shortened: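 In this cis-factorial format, endogenous factor activity drives transfected reporters in HepG2; transcripts collected at 24 h are quantified by fluorescence after RT-PCR and capillary separation.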

[2] = ATG_GRE_CIS: Attagene CIS-FACTORIAL HepG2 Assay for human Glucocorticoid Response Elements (GRE) (AID 2282947); details: HepG2 GRE cis-reporter, Attagene multiplex mRNA; actives raise or lower the signal
Procedure, shortened: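 HepG2, transient cis-reporter transfection, 24 h. Reporter mRNA: RT-PCR then CE, fluorescence. Fit both directions vs DMSO.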

[3] = ATG_ISRE_CIS: Attagene CIS-FACTORIAL HepG2 Assay for human Interferon Regulatory Factor 1 (IRF1) binding to an Interferon-Stimulated Response Element (ISRE) (AID 2282948); details: HepG2 ISRE cis-reporter (Attagene), mRNA transcription readout; actives raise or lower the signal
Procedure, shortened: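 Endogenous transcription factor activity read as reporter transcript abundance via RT-PCR and capillary electrophoresis. HepG2 cells transiently transfected, 24 h chemical exposure. Gain or loss fitted against DMSO baseline.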

[4] = biological target: Hypoxia-inducible factor 1-alpha (Homo sapiens) (UniProt Q16665); test: ATG_HIF1a_CIS: Attagene CIS-FACTORIAL HepG2 Assay for human Hypoxia Inducible Factor 1 (HIF1A) (AID 2282951); details: HepG2 Attagene cis-factorial HIF1a reporter transcription; actives raise or lower the signal
Procedure, shortened: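 Activity is fitted in both directions relative to DMSO. Reporter transcripts are read by RT-PCR, fluorescent primer extension and capillary electrophoresis after 24 h chemical treatment. The cells are HepG2 carrying transiently transfected cis-element-driven reporter units responding to endogenous factors.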

[5] = biological target: Hepatocyte nuclear factor 6 (Homo sapiens) (UniProt Q9UBC0); test: ATG_HNF6_CIS: Attagene CIS-FACTORIAL HepG2 Assay for human Hepatocyte Nuclear Factor 6 (HNF6) (AID 2282952); details: HepG2 Attagene cis-factorial HNF6 reporter transcription; actives raise or lower the signal
Procedure, shortened: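 Endogenous factor activity read in transiently transfected HepG2 via promoter-regulated reporter transcripts. RNA harvested 24 h post-dosing, reverse-transcribed, PCR-amplified, FAM-labelled, HpaI-digested and resolved by capillary electrophoresis; fitted in both directions against DMSO.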

[6] = biological target: Heat shock factor protein 1 (Homo sapiens) (UniProt Q00613); test: ATG_HSE_CIS: Attagene CIS-FACTORIAL HepG2 Assay for human Heat Shock Transcription Factor 1 (HSE) (AID 2282953); details: HepG2 HSE cis-reporter, Attagene RNA transcription; actives raise or lower the signal
Procedure, shortened: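 Reporter mRNA induction in HepG2 is measured 24 h after dosing, using transiently transfected multiplexed cis-regulated reporter units. Signal comes from capillary electrophoresis of labelled RT-PCR products, with DMSO as negative control.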

[7] = ATG_MRE_CIS: Attagene CIS-FACTORIAL HepG2 Assay for human Metal Responsive Element (MRE) (AID 2282954); details: HepG2 MRE cis-reporter transcription, Attagene multiplex; actives raise or lower the signal
Procedure, shortened: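 Readout: capillary electrophoresis of 6-FAM-labelled, HpaI-digested RT-PCR reporter products. System: HepG2 cells carrying transient multiplexed cis reporters, dosed 24 h. Analysis: bidirectional fit, DMSO baseline.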

[8] = ATG_PBREM_CIS: Attagene CIS-FACTORIAL HepG2 Assay for human Phenobarbital-responsive Enhancer Module (PBREM) (AID 2282955); details: HepG2 PBREM cis-reporter, Attagene multiplexed transcription; actives raise or lower the signal
Procedure, shortened: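 Endogenous transcription factor activity was read from reporter transcripts in transiently transfected human HepG2 liver cells after 24 h dosing. RT-PCR products were fluorescently labelled, HpaI-cut and sized by capillary electrophoresis; activity fitted bidirectionally against DMSO baseline.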

[9] = ATG_PPRE_CIS: Attagene CIS-FACTORIAL HepG2 Assay for human Peroxisome Proliferator-activated Response Element (PPRE) (AID 2282958); details: HepG2 PPRE cis-element reporter, Attagene transcription factor profiling; actives raise or lower the signal
Procedure, shortened: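 Endogenous PPRE-driven transcription is measured in HepG2 cells carrying transfected multi-reporter constructs. Reporter transcripts are quantified by RT-PCR, HpaI digestion and capillary electrophoresis 24 h after dosing. DMSO baseline, bidirectional fit.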

[10] = ATG_TCF_b_cat_CIS: Attagene CIS-FACTORIAL HepG2 Assay for human T-Cell-Factor with beta-catenin (TCF/b-cat) (AID 2282965); details: HepG2 TCF/beta-catenin cis-reporter transcription, actives raise or lower the signal
Procedure, shortened: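 HepG2 cells transiently transfected with multiple cis-promoter-regulated reporter transcription units, so endogenous transcription factor activity is measured. Reporter mRNA read 24 hours after dosing by RT-PCR, fluorescent labelling and capillary electrophoresis; bidirectional fitting against DMSO.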

[11] = ATG_M_06_TRANS: Attagene TRANS-FACTORIAL HepG2 Assay for M06 Transcription Factor (Internal Marker) (AID 2282983; active = hit-call score of the fitted dose curve at least 0.9, where 1 is the maximum;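 also: reporter transcript level by RT-PCR then capillary electrophoresis fluorescence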); details: HepG2 Attagene TRANS M06 internal marker reporter
Procedure, shortened: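 Background-control reporter readout: after 24 h chemical exposure of transiently transfected HepG2 (GAL4-UAS reporter units), mRNA quantified by RT-PCR with fluorescent labeling and capillary electrophoresis. Gain-of-signal fitting against DMSO baseline.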

[12] = biological target: Transcriptional activator Myb (Homo sapiens) (UniProt P10242); test: ATG_Myb_CIS: Attagene CIS-FACTORIAL HepG2 Assay for human Myeloblastosis (Myb) Proto-Oncogene Transcription Factor (AID 2282986); details: HepG2 Attagene CIS-FACTORIAL Myb reporter transcription; actives raise or lower the signal
Procedure, shortened: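 Reporter mRNA is quantified by RT-PCR and capillary electrophoresis 24 h after dosing HepG2 cells transfected with cis-regulated reporter units, which track endogenous transcription factor activity. Gain and loss of signal are fitted versus DMSO baseline.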

[13] = biological target: Nuclear respiratory factor 1 (Homo sapiens) (UniProt Q16656); test: ATG_NRF1_CIS: Attagene CIS-FACTORIAL HepG2 Assay for human Nuclear Respiratory Factor 1 (NRF1) Orphan Gene (AID 2282987); details: HepG2 NRF1 cis-element reporter, Attagene multiplex; actives raise or lower the signal
Procedure, shortened: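 Endogenous NRF1-driven reporter transcription in transfected HepG2 cells after 24 h treatment. Readout: RT-PCR products, 6-FAM labelled and resolved by capillary electrophoresis; changes fitted both directions relative to DMSO.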

[14] = biological target: Retinoic acid receptor RXR-alpha (Homo sapiens) (UniProt P19793); test: ATG_RXRa_TRANS: Attagene TRANS-FACTORIAL HepG2 Assay for human Retinoid X Receptor alpha (RXRa) (AID 2283012; active = hit-call score of the fitted dose curve at least 0.9, where 1 is the maximum)
Procedure, shortened: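 Chimeric NR-GAL4 trans-activation in HepG2, 24 h treatment; reporter transcripts quantified by fluorescence on capillary electrophoresis, analysed for upward change from DMSO.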

[15] = biological target: Cellular tumor antigen p53 (Homo sapiens) (UniProt P04637); test: TOX21_p53_BLA_p2_ratio: Tox21 HCT-116 p53 Agonism Beta-lactamase Assay, Ratio, Phase 2 (AID 2283592; active = hit-call score of the fitted dose curve at least 0.9, where 1 is the maximum)
Procedure, shortened: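 Read-out is the blue/green (460/530 nm, 405 nm excitation) ratio after 2 h CCF4-AM loading, fitted as gain versus DMSO. Compounds, pinned at 217-fold dilution from DMSO stocks, stayed 16 h on HCT-116 beta-lactamase reporter cells seeded 5 h earlier.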

[16] = biological target: Cellular tumor antigen p53 (Homo sapiens) (UniProt P04637); test: TOX21_p53_BLA_p3_ratio: Tox21 HCT-116 p53 Agonism Beta-lactamase Assay, Ratio, Phase 3 (AID 2283596; active = hit-call score of the fitted dose curve at least 0.9, where 1 is the maximum)
Procedure, shortened: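 Cells were seeded at 4000/well, rested 5 h at 37C, then dosed with DMSO compound solutions (217-fold dilution) for 16 h. CCF4-AM substrate was loaded for 2 h at room temperature, and the 460/530 nm emission ratio was fitted for gain of signal versus DMSO.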

[17] = biological target: Cellular tumor antigen p53 (Homo sapiens) (UniProt P04637); test: TOX21_p53_BLA_p5_ratio: Tox21 HCT-116 p53 Agonism Beta-lactamase Assay, Ratio, Phase 5 (AID 2283599; active = hit-call score of the fitted dose curve at least 0.9, where 1 is the maximum)
Procedure, shortened: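 HCT-116 cells carrying a p53-inducible beta-lactamase reporter were seeded at 4000 cells/well and dosed after 5 h with compound in DMSO (217-fold dilution). After 16 h at 37C, CCF4-AM substrate was added for 2 h, and the 460/530 nm emission ratio was scored as gain-of-signal versus DMSO.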

[18] = biological target: Cellular tumor antigen p53 (Homo sapiens) (UniProt P04637); test: TOX21_p53_BLA_p4_ratio: Tox21 HCT-116 p53 Agonism Beta-lactamase Assay, Ratio, Phase 4 (AID 2283601; active = hit-call score of the fitted dose curve at least 0.9, where 1 is the maximum)
Procedure, shortened: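 HCT116 cells carrying an inducible beta-lactamase reporter were plated at 4000 cells/well, rested 5 h, then exposed to compounds in DMSO (217-fold dilution) for 16 h at 37C. CCF4-AM substrate was loaded 2 h at room temperature; 460/530 nm emission ratio scored gain-of-signal versus DMSO.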

[19] = ATG_M_61_CIS: Attagene CIS-FACTORIAL HepG2 Assay for M61 Transcription Factor (Internal Marker) (AID 2282937); details: HepG2 Attagene CIS-FACTORIAL M61 internal marker reporter; actives raise or lower the signal
Procedure, shortened: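 Readout is reporter mRNA by RT-PCR, fluorescent primer extension and capillary electrophoresis, with gain or loss fitted relative to DMSO. Transfected HepG2 cells carrying endogenous-TF-driven cis reporters were exposed to chemicals for 24 hours.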

[20] = biological target: Nuclear receptor subfamily 4 group A member 2 (Homo sapiens) (UniProt P43354); test: ATG_NURR1_TRANS: Attagene TRANS-FACTORIAL HepG2 Assay for human Nuclear Receptor Related Protein 1 (NURR1) (AID 2282985; active = hit-call score of the fitted dose curve at least 0.9, where 1 is the maximum); details: HepG2 Attagene TRANS reporter, mRNA readout
Procedure, shortened: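 Chimeric NR-Gal4 proteins were expressed in human HepG2 cells bearing GAL4-UAS reporter units, and induced reporter mRNA was quantified 24 h post-dosing by RT-PCR and capillary electrophoresis.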

Measured: AC50

Chain of Hypoxia-inducible factor 1-alpha (Homo sapiens) (Q16665 whole entry, looked up): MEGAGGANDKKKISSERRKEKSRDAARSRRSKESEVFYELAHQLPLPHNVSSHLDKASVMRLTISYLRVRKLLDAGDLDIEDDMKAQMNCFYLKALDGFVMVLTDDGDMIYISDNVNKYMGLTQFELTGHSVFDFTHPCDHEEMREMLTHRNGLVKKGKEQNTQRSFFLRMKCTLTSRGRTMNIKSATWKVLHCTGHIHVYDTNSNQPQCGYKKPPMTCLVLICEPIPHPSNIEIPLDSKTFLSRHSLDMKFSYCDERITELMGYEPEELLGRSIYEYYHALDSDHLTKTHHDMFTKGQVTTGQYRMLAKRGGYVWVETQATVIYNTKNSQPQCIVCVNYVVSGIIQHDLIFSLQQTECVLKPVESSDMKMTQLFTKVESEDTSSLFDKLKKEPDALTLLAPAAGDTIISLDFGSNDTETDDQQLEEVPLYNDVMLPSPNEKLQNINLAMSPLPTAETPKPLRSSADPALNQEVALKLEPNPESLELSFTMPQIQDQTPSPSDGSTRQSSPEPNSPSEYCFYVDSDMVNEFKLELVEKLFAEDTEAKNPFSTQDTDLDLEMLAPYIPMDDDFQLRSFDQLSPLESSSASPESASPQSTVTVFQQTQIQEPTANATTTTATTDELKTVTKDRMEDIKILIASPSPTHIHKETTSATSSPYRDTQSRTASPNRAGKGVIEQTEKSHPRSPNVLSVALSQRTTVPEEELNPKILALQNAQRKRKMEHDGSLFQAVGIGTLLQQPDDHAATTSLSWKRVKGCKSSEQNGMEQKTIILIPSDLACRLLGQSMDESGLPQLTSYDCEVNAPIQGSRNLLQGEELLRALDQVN
Chain of Heat shock factor protein 1 (Homo sapiens) (Q00613 whole entry, looked up): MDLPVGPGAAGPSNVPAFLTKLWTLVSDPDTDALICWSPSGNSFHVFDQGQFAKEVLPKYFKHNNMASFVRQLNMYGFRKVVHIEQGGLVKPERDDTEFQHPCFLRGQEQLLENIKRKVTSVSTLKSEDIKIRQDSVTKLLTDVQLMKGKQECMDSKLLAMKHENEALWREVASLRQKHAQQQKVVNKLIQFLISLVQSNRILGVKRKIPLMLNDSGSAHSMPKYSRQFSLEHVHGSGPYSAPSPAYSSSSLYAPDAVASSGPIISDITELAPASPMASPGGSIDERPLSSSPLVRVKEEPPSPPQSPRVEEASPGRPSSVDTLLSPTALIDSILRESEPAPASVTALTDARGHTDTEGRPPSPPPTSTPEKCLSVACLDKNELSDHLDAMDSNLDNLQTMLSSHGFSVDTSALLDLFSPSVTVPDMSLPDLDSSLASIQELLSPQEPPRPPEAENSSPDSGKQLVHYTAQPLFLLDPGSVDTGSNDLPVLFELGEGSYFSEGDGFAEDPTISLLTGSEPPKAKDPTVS
Chain of Hepatocyte nuclear factor 6 (Homo sapiens) (Q9UBC0 whole entry, looked up): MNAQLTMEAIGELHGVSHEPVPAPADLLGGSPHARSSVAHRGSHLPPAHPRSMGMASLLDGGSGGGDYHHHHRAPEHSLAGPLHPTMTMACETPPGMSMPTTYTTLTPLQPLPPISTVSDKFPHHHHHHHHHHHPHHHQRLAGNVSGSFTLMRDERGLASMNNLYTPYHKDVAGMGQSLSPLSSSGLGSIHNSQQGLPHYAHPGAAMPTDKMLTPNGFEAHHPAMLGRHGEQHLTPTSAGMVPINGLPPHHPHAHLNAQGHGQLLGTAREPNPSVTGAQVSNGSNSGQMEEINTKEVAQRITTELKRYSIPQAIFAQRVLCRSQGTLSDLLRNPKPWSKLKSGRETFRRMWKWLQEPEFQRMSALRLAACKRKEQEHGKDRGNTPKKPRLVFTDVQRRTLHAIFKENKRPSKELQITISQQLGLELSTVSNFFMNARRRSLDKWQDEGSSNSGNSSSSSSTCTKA
Chain of Nuclear respiratory factor 1 (Homo sapiens) (Q16656 whole entry, looked up): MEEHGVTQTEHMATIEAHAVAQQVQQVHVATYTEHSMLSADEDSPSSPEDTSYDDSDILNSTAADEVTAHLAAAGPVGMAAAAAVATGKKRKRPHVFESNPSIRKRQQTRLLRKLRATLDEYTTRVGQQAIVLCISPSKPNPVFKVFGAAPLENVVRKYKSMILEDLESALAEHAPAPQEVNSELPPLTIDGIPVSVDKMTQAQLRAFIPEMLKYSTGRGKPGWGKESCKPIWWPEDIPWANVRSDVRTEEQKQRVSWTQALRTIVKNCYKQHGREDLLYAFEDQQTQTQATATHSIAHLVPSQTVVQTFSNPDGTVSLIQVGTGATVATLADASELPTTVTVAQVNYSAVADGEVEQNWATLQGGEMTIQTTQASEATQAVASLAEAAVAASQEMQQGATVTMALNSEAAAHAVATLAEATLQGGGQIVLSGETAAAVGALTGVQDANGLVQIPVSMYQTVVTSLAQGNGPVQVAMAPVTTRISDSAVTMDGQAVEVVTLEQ
Chain of Transcription factor E2F1 (Homo sapiens) (Q01094 whole entry, looked up): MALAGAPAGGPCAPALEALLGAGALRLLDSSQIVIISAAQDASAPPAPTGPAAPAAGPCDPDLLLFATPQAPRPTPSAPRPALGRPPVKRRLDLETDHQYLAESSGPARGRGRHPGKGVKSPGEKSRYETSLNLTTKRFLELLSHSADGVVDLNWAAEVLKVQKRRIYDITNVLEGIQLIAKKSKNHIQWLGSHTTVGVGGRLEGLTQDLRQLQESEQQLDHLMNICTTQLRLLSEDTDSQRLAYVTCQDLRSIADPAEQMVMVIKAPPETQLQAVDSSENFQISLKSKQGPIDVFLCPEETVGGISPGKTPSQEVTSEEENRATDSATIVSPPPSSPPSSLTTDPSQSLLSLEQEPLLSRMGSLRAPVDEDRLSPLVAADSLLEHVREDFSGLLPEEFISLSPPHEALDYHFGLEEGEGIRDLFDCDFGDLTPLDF
Chain of Transcriptional activator Myb (Homo sapiens) (P10242 whole entry, looked up): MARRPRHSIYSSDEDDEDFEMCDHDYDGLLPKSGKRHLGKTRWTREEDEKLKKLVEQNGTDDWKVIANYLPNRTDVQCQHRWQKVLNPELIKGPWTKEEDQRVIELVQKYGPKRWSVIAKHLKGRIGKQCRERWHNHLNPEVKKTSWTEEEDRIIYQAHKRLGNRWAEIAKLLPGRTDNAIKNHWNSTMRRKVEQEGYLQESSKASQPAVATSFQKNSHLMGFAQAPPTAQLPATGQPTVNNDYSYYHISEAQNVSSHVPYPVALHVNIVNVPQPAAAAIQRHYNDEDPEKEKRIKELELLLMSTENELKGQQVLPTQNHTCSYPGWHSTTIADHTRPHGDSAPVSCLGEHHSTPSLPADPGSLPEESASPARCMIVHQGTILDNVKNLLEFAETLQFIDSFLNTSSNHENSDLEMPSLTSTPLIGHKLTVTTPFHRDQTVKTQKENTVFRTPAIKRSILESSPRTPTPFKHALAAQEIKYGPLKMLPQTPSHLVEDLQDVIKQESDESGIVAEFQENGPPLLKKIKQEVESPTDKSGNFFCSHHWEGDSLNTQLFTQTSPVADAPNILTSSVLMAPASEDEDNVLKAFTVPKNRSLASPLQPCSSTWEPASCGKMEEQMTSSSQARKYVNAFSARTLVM
Chain of Retinoic acid receptor RXR-alpha (Homo sapiens) (P19793 whole entry, looked up, the tested form may be a part): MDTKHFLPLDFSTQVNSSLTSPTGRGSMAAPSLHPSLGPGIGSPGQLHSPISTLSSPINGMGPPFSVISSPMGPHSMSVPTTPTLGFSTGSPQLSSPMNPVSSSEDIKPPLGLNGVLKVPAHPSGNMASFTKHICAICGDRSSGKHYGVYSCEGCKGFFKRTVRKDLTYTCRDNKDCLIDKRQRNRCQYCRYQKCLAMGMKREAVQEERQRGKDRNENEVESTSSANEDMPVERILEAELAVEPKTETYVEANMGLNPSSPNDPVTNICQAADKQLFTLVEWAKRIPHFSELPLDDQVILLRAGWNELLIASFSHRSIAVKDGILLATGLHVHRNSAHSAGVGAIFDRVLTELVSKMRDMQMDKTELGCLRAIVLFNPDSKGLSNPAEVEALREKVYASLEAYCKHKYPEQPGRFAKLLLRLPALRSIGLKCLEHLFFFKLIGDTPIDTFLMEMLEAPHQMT
Chain of Cellular tumor antigen p53 (Homo sapiens) (P04637 whole entry, looked up): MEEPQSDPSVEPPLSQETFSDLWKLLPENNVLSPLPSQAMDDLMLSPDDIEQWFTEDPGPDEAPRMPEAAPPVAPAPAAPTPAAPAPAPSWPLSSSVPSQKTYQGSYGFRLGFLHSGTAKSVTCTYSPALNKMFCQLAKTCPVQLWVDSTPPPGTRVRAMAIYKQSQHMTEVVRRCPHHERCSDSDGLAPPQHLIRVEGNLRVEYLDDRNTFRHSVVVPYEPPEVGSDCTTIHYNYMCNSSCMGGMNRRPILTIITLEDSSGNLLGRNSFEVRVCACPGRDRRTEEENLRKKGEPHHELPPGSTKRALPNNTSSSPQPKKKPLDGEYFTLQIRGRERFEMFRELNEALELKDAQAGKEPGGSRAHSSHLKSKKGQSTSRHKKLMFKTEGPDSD
Chain of Nuclear receptor subfamily 4 group A member 2 (Homo sapiens) (P43354 whole entry, looked up, the tested form may be a part): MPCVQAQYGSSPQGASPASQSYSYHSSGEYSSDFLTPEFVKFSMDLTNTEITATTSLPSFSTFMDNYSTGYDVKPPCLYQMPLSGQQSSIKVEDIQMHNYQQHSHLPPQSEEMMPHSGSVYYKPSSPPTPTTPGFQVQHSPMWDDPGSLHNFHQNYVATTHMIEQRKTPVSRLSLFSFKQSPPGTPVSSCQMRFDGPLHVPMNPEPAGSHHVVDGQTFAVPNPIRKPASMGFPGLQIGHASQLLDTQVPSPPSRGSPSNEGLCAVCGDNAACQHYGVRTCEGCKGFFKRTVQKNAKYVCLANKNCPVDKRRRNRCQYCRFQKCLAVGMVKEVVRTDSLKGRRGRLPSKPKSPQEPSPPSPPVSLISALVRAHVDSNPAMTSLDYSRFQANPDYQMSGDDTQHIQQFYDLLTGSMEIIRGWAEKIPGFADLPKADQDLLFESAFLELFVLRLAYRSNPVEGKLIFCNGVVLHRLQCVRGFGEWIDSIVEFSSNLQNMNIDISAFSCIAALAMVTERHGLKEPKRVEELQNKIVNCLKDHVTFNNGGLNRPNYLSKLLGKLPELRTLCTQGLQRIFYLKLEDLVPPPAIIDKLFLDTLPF

N#CCCCCC#N
inactive: [1] | [2] | [3] | [4] | [5] | [6] | [7] | [8] | [9] | [10] | [11] | [12] | [13] | [14] | [15] | [16] | [17] | [18]

CC(C)CCCCCCCOC(=O)c1ccccc1C(=O)OCCCCCCCC(C)C
inactive: [1] | [2] | [5] | [6] | [7] | [8] | [10] | [14] | [15] | [17]

O=C(NCNC(=O)NC1C(=O)NC(=O)N1CO)NC1C(=O)NC(=O)N1CO (stereo not drawn)
inactive: [1] | [19] | [2] | [3] | [5] | [6] | [9] | [10] | [11] | [13] | [14] | [15] | [16] | [17] | [18]
active: [7] 162 µM

CCC[N+](=O)[O-]
inactive: [3] | [4] | [5] | [6] | [7] | [8] | [9] | [10] | [11] | [12] | [13] | [15] | [16] | [17] | [18]

CC1(C)[C@H](C(=O)O[C@H](C#N)c2cccc(Oc3ccccc3)c2)[C@@H]1C=C(Br)Br
inactive: [19] | [2] | [4] | [6] | [9] | [20] | [12] | [13] | [15] | [16] | [17] | [18]
active: [17] 82.2 µM

[Cl][Sb]([Cl])[Cl]
inactive: [1] | [19] | [2] | [3] | [4] | [5] | [7] | [8] | [9] | [11] | [12] | [13] | [15] | [16] | [17] | [18]
active: [6] 169 µM

CCOC(=O)C1OC1(C)c1ccccc1 (stereo not drawn)
inactive: [1] | [19] | [2] | [3] | [4] | [5] | [7] | [8] | [10] | [20] | [12] | [13] | [14] | [15] | [16] | [17] | [18]

CCN(CC)C(=S)S
inactive: [1] | [19] | [2] | [3] | [4] | [5] | [6] | [11] | [20] | [12] | [13] | [14]
active: [7] 71.9 µM

CCNCC
inactive: [19] | [2] | [3] | [4] | [5] | [6] | [7] | [9] | [10] | [11] | [13] | [14]

O=[N+]([O-])c1ccc(Cl)cc1
inactive: [1] | [2] | [4] | [5] | [6] | [7] | [10] | [20] | [12] | [13] | [14] | [15] | [17] | [18]

BrCBr
inactive: [1] | [2] | [3] | [4] | [6] | [7] | [8] | [9] | [20] | [12] | [15] | [16] | [18]
